This is part of a sample that, as a whole, favours compounds with a hit. Of some 79,000 tested, about 15% had one in any assay. A number with no mark means an inactive call. The source made the active and inactive calls. Rule as the data show it: active = growth inhibition above about 70%; inactive = the rest.

A short description of experiment [1]: NCI Yeast Anticancer Drug Screen. Data for the rad50 strain (AID 155).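 Also: 0% = growth of vehicle-only cultures of the same strain.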 The conditions noted are these: S. cerevisiae rad50 strain growth inhibition; at 50.0 µM; stronger effect = higher value. The method, boiled down: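 Growth of the mutant yeast was measured after compound exposure and referenced to vehicle-treated cultures.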
Experiment [2] in a line: NCI Yeast Anticancer Drug Screen. Data for the mec2-1 strain (AID 157). The conditions noted are these: S. cerevisiae mec2-1 strain, at 50.0 µM, stronger effect = higher value. Summed up: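 Each compound was tested on mec2-1 yeast, a strain altered in DNA damage repair or cell cycle control. Growth inhibition is reported relative to vehicle.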
Experiment [3] in a line: NCI Yeast Anticancer Drug Screen. Data for the sgs1 mgt1 strain (AID 161).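 Also: 0% = growth of cultures given vehicle only.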 The conditions noted are these: S. cerevisiae sgs1 mgt1 strain, at 50.0 µM, stronger effect = higher value. Summed up:
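Read-out: growth inhibition vs vehicle controls. Cells: mutant yeast strain deficient in DNA damage repair.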

A short description of experiment [4]: NCI Yeast Anticancer Drug Screen. Data for the cln2 rad14 strain (AID 165).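 Also: 0% = growth equal to vehicle treated cultures.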 The conditions noted are these: S. cerevisiae cln2 rad14 strain, at 50.0 µM, stronger effect = higher value. The method, boiled down:
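Test compounds were added to cln2 rad14 yeast cultures; inhibition of growth was then determined by comparison with vehicle treatment.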

Experiment [5] is described as follows: NCI Yeast Anticancer Drug Screen. Data for the bub3 strain (AID 167). As to conditions: S. cerevisiae bub3 mutant strain, at 50.0 µM, stronger effect = higher value. Summed up:
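Whole-cell yeast assay. The mutant strain was incubated with compounds, and growth inhibition was determined by comparison with vehicle-treated cells.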

Experiment [6] in a line: NCI Yeast Anticancer Drug Screen. Data for the mlh1 rad18 strain (AID 175). As to conditions: S. cerevisiae mlh1 rad18 strain growth inhibition; at 50.0 µM; stronger effect = higher value. The method, boiled down: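 Inhibition values reflect reduced growth of mutant yeast versus vehicle-treated controls following compound exposure; the mutations affect DNA damage repair.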

Regarding `CC(C)(N)C(=O)N[C@@H]1C(=O)N2[C@@H]1SC(C)(C)[C@@H]2C(=O)O`, the growth inhibition in experiment [1] is 8.4%; in experiment [2], 3.55%; in experiment [3] it was -19.2%; in experiment [4], -0.95%; in experiment [5], 5.9%; in experiment [6], 4%.

On to `COC(SC)(SC)c1cc(-c2c(Cl)cccc2Cl)no1`, for which the growth inhibition in experiment [1] is -7.25%; in experiment [2] it was -7.55%; in experiment [3], -3.1%; in experiment [4] it was 4.3%; in experiment [5], 27.6%; in experiment [6], -4.15%.

Regarding `Nc1nc2c(C(=O)c3ccco3)nnn2c2cccc(Cl)c12`, the growth inhibition is 10.7% in experiment [1]; -2.7% in experiment [2]; 11.6% in experiment [3]; 11.2% in experiment [4]; 8.95% in experiment [5]; 5.85% in experiment [6].

On to `CCCCN(CCCC)CC(O)c1cc(-c2ccc(C(F)(F)F)cc2)nc(-c2ccc(C(F)(F)F)cc2)c1` (stereo not given), for which the growth inhibition in experiment [1] is 25%; in experiment [2], 2.45%; in experiment [3], 2.2%; in experiment [4] it was -24.2%; in experiment [5] it was -33.8%; in experiment [6] it was 82.3% (active).

Turning to `CC(C)(C)NC(=S)NC1CC2CC1C1Cc3ccccc3C21` (stereo not given), the growth inhibition is 20.6% in experiment [1]; -1.45% in experiment [2]; 22.9% in experiment [3]; -37.5% in experiment [4]; 5.8% in experiment [5]; 1.9% in experiment [6].

With `COc1ccc(-c2oc3cc(OC)c(OC)c(O)c3c(=O)c2OC)cc1`, the growth inhibition in experiment [1] is 7.45%; in experiment [2], 0.25%; in experiment [3], 3.05%; in experiment [4], 9.05%; in experiment [5], 13.8%; in experiment [6], -56.5%.

Turning to `CC(=O)C(c1ccccc1)S(=O)(=O)c1ccc(C)cc1` (stereo not given), the growth inhibition in experiment [1] is 13.8%; in experiment [2], -18.4%; in experiment [3], -11.7%; in experiment [4], -42.4%; in experiment [5], 24.9%; in experiment [6], -1.5%.

With `CC1OCOC(CO)C(O)C1O` (stereo not given), the growth inhibition in experiment [1] is -18.5%; in experiment [2], 1.55%; in experiment [3] it was 17.5%; in experiment [4], -32%; in experiment [5], -3%; in experiment [6] it was -5.8%.

In the case of `COC(=O)CC1(CC(=O)O)SCCS1`, the growth inhibition was -13.6% in experiment [1]; 4.3% in experiment [2]; 11.5% in experiment [3]; 2.9% in experiment [4]; 13.5% in experiment [5]; -8.25% in experiment [6].

As to `CC(C(=O)O)N(C)C(=O)OCc1ccccc1` (stereo not given), the growth inhibition in experiment [1] is -3.95%; in experiment [2], -21.1%; in experiment [3], 1.55%; in experiment [4], -18.8%; in experiment [5], -11.8%; in experiment [6], -4.5%.

Regarding `O=[N+]([O-])c1ccc(N/N=C(/c2ccc3ccccc3c2)c2ccccc2F)c([N+](=O)[O-])c1`, the growth inhibition was -9% in experiment [1]; -4.6% in experiment [2]; -12.2% in experiment [3]; -12% in experiment [4]; -1.85% in experiment [5]; -13.6% in experiment [6].

With `CC(C)=CC(=O)n1nc2c(c1CC(C)C)C(=O)C(Nc1ccccc1)=CC2=O`, the growth inhibition is 35.1% in experiment [1]; 3.25% in experiment [2]; 21% in experiment [3]; 24.8% in experiment [4]; 1.3% in experiment [5]; 27.4% in experiment [6].

As for `COc1cc([N+](=O)[O-])ccc1NC(=O)Nc1c(C)n(C)n(-c2ccccc2)c1=O`, the growth inhibition in experiment [1] is -17.1%; in experiment [2] it was 1.75%; in experiment [3] it was -8.3%; in experiment [4], 92.6% (active); in experiment [5], 0.15%; in experiment [6] it was 6.25%.

On to `CC(=O)OCCc1cccc(C)c1`, for which the growth inhibition in experiment [1] is 3.9%; in experiment [2] it was -17.9%; in experiment [3] it was -4.8%; in experiment [4], -30.4%; in experiment [5], -10.7%; in experiment [6] it was 7.3%.

On to `CC(N(N=O)c1cccc(Cl)c1)S(=O)(=O)O` (stereo not given), for which the growth inhibition is 7.25% in experiment [1]; 4.8% in experiment [2]; -6.45% in experiment [3]; 22.6% in experiment [4]; 5.55% in experiment [5]; -0.4% in experiment [6].

`O=C(O)C1CCN(Cc2oc(CO)cc(=O)c2O)C1` (stereo not given): the growth inhibition was -31.6% in experiment [1]; -19.7% in experiment [2]; -19.2% in experiment [3]; -1.4% in experiment [4]; -24.4% in experiment [5]; -2.75% in experiment [6].

Take `CC(=O)OC(NC(=O)c1cc(C)cc(C)c1)c1ccncc1` (stereo not given): the growth inhibition was -2.05% in experiment [1]; -3.05% in experiment [2]; -0.75% in experiment [3]; -8.1% in experiment [4]; 4.6% in experiment [5]; 1.25% in experiment [6].

Regarding `Cc1cccc2c(C=O)c[nH]c12`, the growth inhibition in experiment [1] was 8.9%; in experiment [2], -3.1%; in experiment [3], -13.4%; in experiment [4], -9.55%; in experiment [5], 4.95%; in experiment [6], 14.2%.

Take `COc1ccc(/C(Cl)=C(\C=N/O)c2ccc(OC)c(OC)c2)cc1OC`: the growth inhibition in experiment [1] was -8.45%; in experiment [2], 11.9%; in experiment [3], -0.7%; in experiment [4], 2.05%; in experiment [5], 8.15%; in experiment [6] it was -7.45%.

Turning to `CC(C)CCC(C)(C)COC(=O)c1ccc([N+](=O)[O-])cc1` (tested in a mixture with another compound), the growth inhibition in experiment [1] was 36.5%; in experiment [2], 15.1%; in experiment [3] it was 43.4%; in experiment [4] it was -2.25%; in experiment [5] it was 2.15%; in experiment [6] it was 29.3%.

The record behind these values is PubChem BioAssay (NCI).
